# Source: PubChem BioAssay AID588342 (National Center for Advancing Translational Sciences (NCATS), 2011)
# The campaign covered roughly 360,000 compounds. About 25,000 (6.9%) were called active. Roughly 9% stayed inconclusive and do not appear here. The entries come from a sample that favours actives as a whole. A number with no mark means an inactive call. Calls follow the shape of the dose curve; as a rule, active = well fitted inhibition curve with a large enough effect; inconclusive = small, poorly fitted or top-dose-only effect; inactive = flat fitted curve, though single readings scatter.
# Target: Luciferin 4-monooxygenase (Photinus pyralis) (UniProt P08659)
# Assay: qHTS profiling assay for firefly luciferase inhibitor/activator using purifed enzyme and Km concentrations of substrates (counterscreen for miR-21 project); also: nearly all actives have a fitted effect of over 55% in size;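 as to activity change, negative = inhibition: plate controls were vehicle for no effect and reference inhibitor for full effect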
# Settings: purified FLuc, luminescence inhibition; series mostly up to 57.5 µM; activity change, negative = inhibition: at the top concentration
# How it was run: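 Purified P. pyralis luciferase (10nM final) with 10uM D-luciferin and 10uM ATP (Km levels) in 50mM Tris acetate pH 7.5, 10mM Mg acetate, 0.01% Tween-20, 0.05% BSA; qHTS 6-point titration, ~60 µM downward; luminescence read.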
# Potency is read from the fitted curve at half-maximal effect.
# Chain of Luciferin 4-monooxygenase (Photinus pyralis) (P08659 whole entry, looked up): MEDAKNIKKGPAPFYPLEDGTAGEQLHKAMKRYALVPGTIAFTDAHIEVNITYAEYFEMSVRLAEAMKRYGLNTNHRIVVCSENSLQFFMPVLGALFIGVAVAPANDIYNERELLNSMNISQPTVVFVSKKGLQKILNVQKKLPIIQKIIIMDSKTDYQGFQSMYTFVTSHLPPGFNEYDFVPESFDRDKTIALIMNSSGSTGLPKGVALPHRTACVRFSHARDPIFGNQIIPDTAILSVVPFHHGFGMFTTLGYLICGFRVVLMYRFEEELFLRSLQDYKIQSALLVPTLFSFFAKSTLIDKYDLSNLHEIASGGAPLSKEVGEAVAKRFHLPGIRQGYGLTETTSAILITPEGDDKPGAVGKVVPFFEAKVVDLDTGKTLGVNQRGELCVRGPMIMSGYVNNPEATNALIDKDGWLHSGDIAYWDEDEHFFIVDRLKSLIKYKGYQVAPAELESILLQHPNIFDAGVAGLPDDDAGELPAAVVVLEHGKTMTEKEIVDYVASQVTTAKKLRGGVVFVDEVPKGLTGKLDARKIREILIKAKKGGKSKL
SMILES,Potency,"activity change, negative = inhibition"
CC(=O)c1ccc(NC(c2ccc(F)cc2)c2nnc(-c3ccccc3)o2)cc1 (configuration not stated),–,-2.01%
Cc1cccc(C(=O)N2c3nc(-c4ccco4)nn3C3(CCCCC3)[C@@H]3CCCC[C@@H]32)c1,–,-9.38%
Cc1cc(C(=O)N/N=C\C(Br)=C\c2ccccc2)c(C)o1,8.49 µM (active),–
CCN(CC)S(=O)(=O)c1ccc2c(c1)c(=O)c(C(=O)N1CCN(c3cccc(Cl)c3)CC1)cn2C,–,-3.84%
COc1ccccc1CC(NC(C)=O)C(=O)NC1CCN(C(=O)Nc2ccccc2Cl)CC1 (configuration not stated),–,-1.29%
Cc1ccccc1CSc1nnc(CCCCCNC(=O)OC(C)(C)C)o1,–,-18%
COc1cc(/C=C(\C#N)c2nc3c(s2)CC(C)CC3)ccc1O (configuration not stated),0.675 µM (active),–
COc1ccc(NC(=O)CSc2ncnc3[nH]ncc23)cc1,–,-2.98%
CC(C)Cc1nc(Nc2ccc(S(=O)(=O)N3CCCC3)cc2)c2nnn(Cc3ccccc3)c2n1,–,-0.534%
CCC(=O)Nc1ccc(-c2ccc(N3CCCCC3)nn2)cc1,12 µM (active),–
Cc1cc(C)c(C#N)c(SCC(=O)N(CC(C)C)C2CCS(=O)(=O)C2)n1 (configuration not stated),–,0.183%
Cc1cc(C(=O)N/N=C/c2ccc(N3CCOCC3)cc2)c(C)o1,13.5 µM (active),–
COc1ccc(Cn2c(=S)[nH]c3cc(C(=O)N4CCCCC4)ccc3c2=O)cc1,–,4.8%
COC(=O)c1ccc(NC(=S)Nc2cccc(C)n2)cc1,–,-0.516%
O=C(c1ccc(F)cc1)N1CCCC(c2nc(-c3cccs3)no2)C1 (configuration not stated),–,-3.22%
CCC(=O)Nc1ccc(C(=O)Nc2cccc(OC)c2)cc1,23.9 µM (active),–
COc1cc2nc(SCC(=O)Nc3ccccc3F)n3nc(-c4ccccc4)nc3c2cc1OC,–,-3.03%
Cc1nc2ccccc2c(=O)n1NC(=O)c1ccccc1,–,-1.41%
O=C(N/N=C/c1c[nH]c2ccccc12)c1cc2ccccc2o1,13.5 µM (active),–
Cc1ccc(C(=O)Cc2nnc(C)s2)cc1,9.53 µM (active),–
O=C(CCS(=O)(=O)c1ccccc1)Nc1nc2c(s1)CCCC2,–,-2.31%
Cc1ccc(NC(=O)C2CC(=O)N(c3ccc4c(c3)OCCO4)C2)cc1S(=O)(=O)N1CCCCCC1 (configuration not stated),–,2.14%
CC(=O)c1ccc(-c2nnc(CCC(=O)N(C)Cc3cnc4ccccn34)o2)s1,–,-0.52%
COc1ccccc1N1CCN(C(=O)CSc2nnc(-c3ccoc3C)o2)CC1,–,-1.48%
O=c1[nH]nc(CSCc2ccccc2Cl)[nH]1,–,2.07%
Cc1ccnc(NC(=O)C(C)N2C(=O)c3ccccc3C2=O)c1 (configuration not stated),–,-0.934%

SMILES,Potency,"activity change, negative = inhibition"
O=C(Nc1ccc(F)cc1F)c1cnn(-c2ccc(F)cc2)c1-n1cccc1,–,0.499%
COc1cc(/C=N/NC(=O)CCc2n[nH]c(=O)[nH]c2=O)ccc1O,–,-13.2%
CC(=O)Nc1ccc(/C=C/C(=O)c2ccccc2)cc1,1.35 µM (active),–
CCc1ccc(C(=O)CC2(O)C(=O)N(CCc3ccccc3)c3ccc(Br)cc32)cc1 (configuration not stated),–,-0.823%
Cc1c(NC(=O)Cc2ccccc2)cccc1-c1nc2cccnc2s1,–,1.87%
O=C(Nc1ccccc1N1CCCC1)c1ccc(F)c(S(=O)(=O)N2CCOCC2)c1,–,0.53%
CCN1C(=O)c2ccccc2S(=O)c2ccc(C(=O)NCc3ccc(F)cc3)cc21 (configuration not stated),–,1.08%
CCc1ccc(CNC(=O)C2CCN(c3nn4cc(-c5ccc(F)cc5)nc4s3)CC2)cc1,–,1.26%
O=C(CC1N=C2c3ccccc3N=C(SCc3cccc(Cl)c3)N2C1=O)NCc1ccc2c(c1)OCO2 (configuration not stated),–,-9.72%
O=C(Cc1ccc(Cl)cc1)Nc1ccc2nn(-c3ccc(Cl)cc3)nc2c1,–,-0.963%
O=C(NCCc1ccccc1)c1ccc2c(c1)N(Cc1ccccc1)C(=O)c1ccccc1S2(=O)=O,–,-0.938%
O=S(=O)(NCCCN1CCOCC1)c1ccc(F)c(Cl)c1,–,0.23%
CC(=O)Nc1cccc(NC(=O)CSc2cn(CC(=O)N3CCCC3)c3ccccc23)c1,–,-1.16%
COc1ccc(Cl)cc1NC(=O)c1cccc(N2C(=O)C3CC=CCC3C2=O)c1 (configuration not stated),–,3.07%
CCOC(=O)c1ccc(-c2ccc(/C=C(\C#N)C(=O)Nc3ccc(C)cc3)o2)cc1,–,-3.16%
COC(=O)c1ccccc1NC(=O)Cn1c(=O)cc(C)c2c(C)nn(-c3cccc(Cl)c3C)c21,–,0.184%
CCCN1C(=O)C(O)(CC(=O)c2ccc(CC)cc2)c2cc(Br)ccc21 (configuration not stated),–,-1.26%
Cc1ccc(S(=O)(=O)N2CCCCC2)cc1NC(=O)c1cccnc1,–,-0.669%
COc1ccc2cc(C3=CC(=O)C[C@H](c4ccc5c(c4)OCO5)C3)ccc2c1,–,3.7%
CCCCNC(=O)Cn1nc(C)c(S(=O)(=O)N2CCOCC2)c1C,–,6.35%
O=C(Oc1cccc(NC2=NS(=O)(=O)c3ccccc32)c1)c1ccncc1,26.9 µM (active),–
Cc1nn(-c2nc(-c3ccccc3)cc(C(F)(F)F)n2)c(C)c1Cl,–,-10.5%
Cc1cc2oc(C(=O)N(Cc3ccc(Cl)cc3)Cc3ccco3)c(C)c2cc1Cl,–,-7.31%
Cc1ccsc1CN(C(=O)c1oc2ccc(Br)cc2c1C)C1CCS(=O)(=O)C1 (configuration not stated),–,0.561%
CCOc1ccccc1NC(=O)C1CCCN(S(=O)(=O)c2cn(C)cn2)C1 (configuration not stated),–,-5.71%
C/C(=N\NC(=O)c1ccc2ccccc2c1)c1cccnc1,19 µM (active),–

SMILES,Potency,"activity change, negative = inhibition"
COc1cccc(OC)c1C(=O)Nc1nnc(C(C)C)s1,–,-4.11%
O=C(CC(c1cccs1)N1Cc2ccccc2C1=O)Nc1ccc(F)cc1F (configuration not stated),–,-8.01%
Oc1ccc(N=Cc2c(O)ccc3ccccc23)cc1,16.9 µM (active),–
COc1ccc(S(=O)(=O)N2CCN(CC(=O)N3c4ccccc4CC3C)CC2)cc1OC (configuration not stated),–,-2.58%
Cc1ccccc1OC/C(O)=C(\C#N)c1nc2ccccc2[nH]1,–,0.866%
CC(C)CNC(=S)Nc1ccc(F)cc1,–,4.61%
Cc1ccc(Cl)cc1NC(=O)/C(C#N)=C\c1cn(Cc2ccc(F)cc2)c2ccccc12,–,0.524%
Cc1ccc(C(C[N+](=O)[O-])c2c(C)cc3ccccn23)cc1 (configuration not stated),–,0.648%
COc1ccc(C(=O)Nc2ccc(F)cc2F)cc1,10.7 µM (active),–
CCC(=O)Nc1cccc(C2=NOC3(C2)C[C@@H](C(N)=O)N(C(=O)c2cc([N+](=O)[O-])cc([N+](=O)[O-])c2C)C3)c1 (some centres not stated),–,-5.43%
C[C@@H]1NC(=O)[C@@]2(C)[C@@H](c3ccccc3)[C@H]3COc4ccccc4[C@@H]3N2C1=O,–,3%
Cc1ccc(NC(=O)CSCC(=O)NC2CCCCC2)cc1,–,-3.2%
CC(C)(C)NS(=O)(=O)c1ccc(NC(=O)NC2CCCCC2)cc1,–,-10.9%
Cc1cc(C)c(C#N)c(N2CCC(C(N)=O)CC2)n1,–,2.33%
COc1cc(OC)c(NC(=O)c2cc(S(=O)(=O)N3CCCC3)cn2C)cc1Cl,–,-6.55%
CC(=O)NCCC(=O)Nc1nc(-c2ccc3c(c2)OCCO3)cs1,19 µM (active),–
CC(C)CNS(=O)(=O)c1ccc(C(=O)Nc2ccc3c(c2)OCO3)cc1,–,0.691%
CCOc1ccc(C(=O)c2cn(Cc3ccc(F)cc3)c3ccc(F)cc3c2=O)cc1,–,-2.06%
COc1ccccc1OCCOc1ccc(/C=C2\C(=N)N3N=C(C)SC3=NC2=O)cc1,–,-12.2%
CCN(CC)c1nn2c(=O)c(C(=O)NCCc3ccccc3)cnc2s1,–,3.21%
COc1ccc(C(=O)NCc2ccc(C)cc2)cc1S(=O)(=O)N1CCCC1,–,-0.328%
CCN(c1ccccc1)S(=O)(=O)c1cc(C(=O)NCc2ccccn2)ccc1C,–,-1.73%
O=C(CO/N=C/c1ccc(OC(F)F)cc1)NCc1ccc(F)cc1,–,-10.7%
CCOc1cc(C(=O)O)ccc1OCCOc1ccccc1,–,-1.63%
COc1cc2ccccc2cc1C(=O)Nc1ccc(NC(=O)c2cccs2)cc1,–,-10.6%
CCCCCN1CC(O)=C(c2ccccc2)C1=N,inactive,–

SMILES,Potency,"activity change, negative = inhibition"
CCOc1ccc(C(=O)Nc2c3c(nn2-c2ccccc2)CS(=O)(=O)C3)cc1,–,2.36%
Cc1ccc(Nc2c(-c3ccc(C)s3)nc3ccccn23)cc1,13.5 µM (active),–
O=c1[nH]c(CN2CCOCC2)nc2cc(Cl)ccc12,–,2.21%
O=C(O)/C=C\C(=O)Nc1ccc(OCc2ccccc2)cc1,19 µM (active),–
Cn1c(=O)c2c(SCC(=O)N3CCc4ccccc43)nc(-c3ccc(Cl)cc3)nc2n(C)c1=O,–,0.741%
CC(C(=O)N1CCc2ccccc21)N(C)CC(=O)Nc1ccc(F)cc1 (configuration not stated),–,-1.04%
COc1cccc(/C=N/Nc2cc(C)nc(-c3ccccc3O)n2)c1O,7.57 µM (active),–
Cc1cccc(/C(N)=N/OC(=O)c2ccccc2Cl)c1,0.757 µM (active),–
O=C(c1ccc(F)cc1)n1c(=S)nc2ccccn21,0.269 µM (active),–
COc1ccc(-c2cc(C(=O)NCCCn3ccnc3)no2)cc1,–,-16.1%
Cc1noc(C)c1CCC(=O)N1CCCC(CO)(Cc2ccccc2)C1 (configuration not stated),19 µM (active),–
C=CCc1c(C)nc2cc(-c3ccccc3)[nH]n2c1=O,6.01 µM (active),–
COc1ccc(C(=O)/C=C/c2ccc(-c3ccccc3)cc2)cc1CSCC(=O)O,–,0.374%
O=C(CSc1ncnc2c1cnn2CCc1ccccc1)Nc1ccc(F)cc1,–,4.06%
COc1cc(C(=O)Nc2cc(C(F)(F)F)ccc2-n2cncn2)cc(OC)c1OC,–,-1.82%
Cc1ccccc1OCC(=O)Nc1ccc(N2CCN(C(=O)C(C)C)CC2)c(Cl)c1,–,4.38%
Cc1cc(NS(=O)(=O)c2ccc(NC(=O)c3cccnc3)cc2)nc(C)n1,–,-0.527%
CCSc1ncc(Cl)c(C(=O)Nc2c(C(=O)c3ccccc3)oc3ccccc23)n1,–,0.97%
CCc1cccc(CC)c1NC(=O)COc1ccccc1C(=O)c1cc(C#N)c(=O)n(C2CCCCC2)c1,–,0.626%
COc1ccccc1-c1nnc(SCC(=O)N2CC(C)CC(C)C2)o1 (configuration not stated),–,-6.65%
CCc1ccc(-c2cc(C(=O)NN3CCN(C)CC3)c3ccccc3n2)cc1,2.69 µM (active),–
Cc1ccc(C)n1-c1nnc(N2CCC(C(=O)NCc3ccccc3Cl)CC2)s1,–,4.23%
C/C(=N\NC(=O)c1cccnc1)c1ccc(-c2ccccc2)cc1,–,0.0468%
CCN1CCN(c2ncc3c(n2)CC(c2ccccc2O)CC3=O)CC1 (configuration not stated),–,2.06%
